Measured values as given in PubChem BioAssay (NCATS).
Several values for one entry are separate records, joined by “and”; a condition that tells them apart may be missing. Equal entries are not always repeated. Inconclusive results are not listed. Activity calls are given as the source filed them. Unless noted, the call rests on the fitted dose curve; in most records, active means well fitted curve in the direction sought with a large enough effect; inconclusive means small, poorly fitted or top-dose-only effect, or another doubt; inactive means no such curve, though single readings can be large; an effect the other way counts as inactive or inconclusive.

What was measured:
[1] = biological target: Cellular tumor antigen p53 (Homo sapiens) (UniProt P04637); test: Primary qHTS for small molecule compounds that upregulate eGFP-tagged delta133p53alpha (in N-terminal) cells. (AID 2060322); conditions: NCI-H358 eGFP-delta133p53alpha fluorescence, 24 h; activation: stronger effect = higher value;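 further: cells pre-induced with doxycycline then dosed without doxycycline; series mostly up to about 56 µM; 0% = DMSO vehicle and 100% = reference activator; nearly all actives have a fitted effect of over 75% in size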
Outline: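 NCI-H358 cells pre-induced 24 h with 10 ng/ml doxycycline for eGFP-delta133p53alpha, plated dox-free and exposed 24 h at 37C to titrated compounds. Fixed, Hoechst-stained; gated GFP peak intensity by laser scanning cytometry, normalized to DMSO (0%) and 57.5 uM 5-azacytidine (100%).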

[2] = qHTS for Inhibitors of the Aldehyde Dehydrogenase Family (ALDH1A2, ALDH1A3, ALDH2, ALDH3A1) (AID 2061307); further: nearly all actives have a fitted effect of over 50% in size; on Potency: test system not described further here; potency means the concentration at half of the fitted maximal effect
[3] = biological target: Aldehyde dehydrogenase, mitochondrial (Homo sapiens) (UniProt P05091); test: qHTS for Inhibitors of the Aldehyde Dehydrogenase Family (ALDH2) Primary screen (AID 2061308); further: nearly all actives have a fitted effect of over 55% in size; further: potency means the concentration at half of the fitted maximal effect
[4] = biological target: Retinaldehyde dehydrogenase 3 (Homo sapiens) (UniProt P47895); test: qHTS for Inhibitors of the Aldehyde Dehydrogenase Family (ALDH1A3) Confirmatory screens (AID 2061311); further: nearly all actives have a fitted effect of over 60% in size; further: potency means the concentration at half of the fitted maximal effect
[5] = biological target: Retinaldehyde dehydrogenase 3 (Homo sapiens) (UniProt P47895); test: qHTS for Inhibitors of the Aldehyde Dehydrogenase Family (ALDH1A3) Validation screen (AID 2061312); further: nearly all actives have a fitted effect of over 45% in size; further: potency means the concentration at half of the fitted maximal effect
[6] = biological target: Retinaldehyde dehydrogenase 3 (Homo sapiens) (UniProt P47895); test: qHTS for Inhibitors of the Aldehyde Dehydrogenase Family (ALDH1A3) Primary screen (AID 2061315); further: potency means the concentration at half of the fitted maximal effect
[7] = biological target: Aldehyde dehydrogenase 1A1 (Homo sapiens) (UniProt P00352); test: qHTS for Inhibitors of the Aldehyde Dehydrogenase Family (ALDH1A1) Confirmatory screens (AID 2061316); further: nearly all actives have a fitted effect of over 65% in size; further: potency means the concentration at half of the fitted maximal effect
[8] = biological target: Aldehyde dehydrogenase, mitochondrial (Homo sapiens) (UniProt P05091); test: qHTS for Inhibitors of the Aldehyde Dehydrogenase Family (ALDH2) Confirmatory screens (AID 2061303; active means well fitted inhibition curve with a large enough effect; title and protocol of this record describe different tests; further: nearly all actives have a fitted effect of over 45% in size; further: potency means the concentration at half of the fitted maximal effect)
[9] = biological target: Retinal dehydrogenase 2 (Homo sapiens) (UniProt O94788); test: qHTS for Inhibitors of the Aldehyde Dehydrogenase Family (ALDH1A2) Confirmation screens (AID 2061314); further: nearly all actives have a fitted effect of over 65% in size; further: potency means the concentration at half of the fitted maximal effect
[10] = BET inhibitor-based combinations targeting novel dependencies in MECOM-rearranged (r) AML: SET-2 cell line (AID 2202231); conditions: SET-2 AML cells viability, CellTiter-Glo luminescence, 48 h; viability: stronger effect = lower value, concentration not given here; further: nearly all actives have a fitted effect of over 35% in size; further: potency means the concentration at half of the fitted maximal effect;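 on viability: plate controls were DMSO treated cells for no effect and wells without cells for full effect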
Outline: (§1)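 Luminescent ATP readout (CellTiter-Glo) after 48 hr drug exposure gives viability. Curves span 11 concentrations and are normalized to DMSO and empty wells. Activity is reported as area under the curve and its Z-transform within each cell line.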

[11] = BET inhibitor-based combinations targeting novel dependencies in MECOM-rearranged (r) AML: OCI-AML3 cell line (AID 2202232); conditions: Potency: OCI-AML3 viability; further: nearly all actives have a fitted effect of over 35% in size; further: potency means the concentration at half of the fitted maximal effect
Outline: as §1

[12] = BET inhibitor-based combinations targeting novel dependencies in MECOM-rearranged (r) AML: HNT-34 cell line (AID 2202234); further: nearly all actives have a fitted effect of over 35% in size; further: potency means the concentration at half of the fitted maximal effect
Outline: (§2)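 Luminescent ATP readout (CellTiter-Glo, 15 min at room temperature) after 48 hr drug exposure gave viability. Dose-response curves, normalized to DMSO and empty-well controls, were summarized as area under the curve and its mean-centred Z-score.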

[13] = BET inhibitor-based combinations targeting novel dependencies in MECOM-rearranged (r) AML: UCSD-AML1 cell line (AID 2202235); further: nearly all actives have a fitted effect of over 40% in size; further: potency means the concentration at half of the fitted maximal effect
Outline: as §2

[14] = BET inhibitor-based combinations targeting novel dependencies in MECOM-rearranged (r) AML: AML-191 cell line (AID 2202236; further: nearly all actives have a fitted effect of over 35% in size; further: potency means the concentration at half of the fitted maximal effect)
Outline: as §1

[15] = BET inhibitor-based combinations targeting novel dependencies in MECOM-rearranged (r) AML: AML-194 cell line (AID 2202237;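 further: plate controls were vehicle wells for no effect and wells without cells for full effect; nearly all actives have a fitted effect of over 40% in size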)
Outline: as §1

[16] = BET inhibitor-based combinations targeting novel dependencies in MECOM-rearranged (r) AML: MV-4-11 cell line (AID 2202233); further: potency means the concentration at half of the fitted maximal effect; nearly all actives have a fitted effect of over 45% in size
Outline: as §2

Chain of Cellular tumor antigen p53 (Homo sapiens) (P04637 whole entry, looked up): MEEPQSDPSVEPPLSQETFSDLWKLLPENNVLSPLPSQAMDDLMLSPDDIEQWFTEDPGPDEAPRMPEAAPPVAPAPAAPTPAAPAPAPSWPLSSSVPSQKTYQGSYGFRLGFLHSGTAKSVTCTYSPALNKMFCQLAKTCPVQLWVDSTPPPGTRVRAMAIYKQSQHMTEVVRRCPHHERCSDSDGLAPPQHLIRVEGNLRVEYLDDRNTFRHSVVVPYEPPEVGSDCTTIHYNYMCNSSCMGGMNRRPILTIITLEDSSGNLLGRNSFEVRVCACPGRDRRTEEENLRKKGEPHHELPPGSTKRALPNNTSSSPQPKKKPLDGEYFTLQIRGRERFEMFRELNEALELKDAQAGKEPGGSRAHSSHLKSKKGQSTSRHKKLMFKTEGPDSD

O=C(NCC(=O)N1CCCC1)Nc1ccc2ccccc2c1
inactive: activation [1] -2.86% | Potency [3]
active: Potency [2] 5.04 µM | Potency [4] 1.01 µM | Potency [5] 3.55 µM | Potency [6] 2.82 µM | Potency [7] 7.98 µM

O=C(OC1C=C(CO)C2C(OC3OC(CO)C(O)C(O)C3O)OC=CC12O)c1ccc(O)cc1 (stereo not drawn)
inactive: activation [1] 12.2% | Potency [8] | Potency [3] | Potency [9]

Cc1ccc(CN2CCNCC2)cc1NC(=O)CNc1ccc(F)c(F)c1
active: Potency [7] 12.7 µM
inactive: activation [1] -12.8% and -5.25% | Potency [8] | Potency [3] | Potency [4] | Potency [6] | viability [10] 115% | Potency [11] | Potency [12] | Potency [13] | Potency [14] | Potency [15]

OC/C=C/C=C/[C@H]1Cc2cc(O)cc(O)c2O1
inactive: activation [1] 0.893% | Potency [8] | Potency [3] | Potency [9]

CC1(C)O[C@@]2(C)CC[C@@H]1C[C@@H]2OC1OC(CO)C(O)C(O)C1O (stereo partly drawn)
inactive: activation [1] -6.11% | Potency [8] | Potency [3] | Potency [9] | Potency [6] | Potency [7]

C[C@@H]1O[C@@H](O[C@@H]2[C@@H](O)[C@@H](O[C@]3(CO)O[C@H](CO)[C@@H](O)[C@@H]3OC(=O)/C=C/c3ccc(O)cc3)O[C@H](CO)[C@H]2OC(=O)/C=C/c2ccc(O)cc2)[C@H](O)[C@H](O)[C@H]1O[C@@H]1O[C@@H](C)[C@H](O[C@@H]2OC[C@](O)(CO)[C@H]2O)[C@@H](O)[C@H]1O
inactive: activation [1] -2.68% | Potency [2] | Potency [3]

CC(C)=C1CC2C(CCC2(C)O)C(C)(O)CC1=O (stereo not drawn)
inactive: activation [1] 1.79% | Potency [8] | Potency [3] | Potency [9] | Potency [6]

COc1ccc(-c2ccn(CC[C@](C)(C(=O)NO)S(C)(=O)=O)c(=O)c2)c(F)c1
active: Potency [8] 7.94 µM | Potency [4] 7.98 µM | Potency [9] 5.65 µM | Potency [7] 2.52 µM
inactive: activation [1] -16.3% | Potency [3]

COc1cc(C2Oc3c(OC)cc(CCCO[C@@H]4O[C@H](CO)[C@@H](O)[C@H](O)[C@H]4O)cc3C2CO)ccc1O (stereo partly drawn)
inactive: activation [1] -6.25% | Potency [8] | Potency [3] | Potency [9] | Potency [6] | Potency [7]

O=C(NCCCCCCCCNC(=O)C(Cl)Cl)C(Cl)Cl
inactive: activation [1] -0.333%
active: Potency [2] 8.91 µM

OC[C@H]1O[C@@H](O[C@H]2[C@H](O)[C@@H](CO)O[C@@H](OCc3ccccc3)[C@@H]2O[C@@H]2OC[C@](O)(CO)[C@H]2O)[C@H](O)[C@@H](O)[C@@H]1O
active: Potency [4] 12.3 µM
inactive: activation [1] -11.5% | Potency [2] | Potency [3]

COC(=O)C1=CO[C@@H](O[C@@H]2O[C@H](COC(=O)/C=C/c3cc(OC)c(O)c(OC)c3)[C@@H](O)[C@H](O)[C@H]2O)[C@@H]2C(CO)=CC[C@H]12
inactive: activation [1] -16.8% | Potency [2] | Potency [3]

CC1=C2CC3C(CCC3(C)O)C(C)(O)CC2OC1=O (stereo not drawn)
inactive: activation [1] -2.68% | Potency [8] | Potency [3] | Potency [9] | Potency [6] | Potency [7]

O=c1nc(-c2ccccn2)sc2ccccc12
active: Potency [3] 15.8 µM | Potency [5] 2.82 µM | Potency [7] 1.13 µM
inactive: activation [1] -10.5% | Potency [8] | Potency [9] | Potency [6]

CC(O)CCC1C(CO[C@@H]2O[C@H](CO)[C@@H](O)[C@H](O)[C@H]2O)CC(O)CC1(C)C (stereo partly drawn)
active: Potency [4] 3.92 µM | Potency [6] 6.31 µM
inactive: activation [1] 5.34% | Potency [2] | Potency [3] | Potency [9]

Cn1cc(-c2ccncc2)c(-c2ccc(OCc3ccc4ccccc4n3)cc2)n1
inactive: activation [1] -22.8% and -12.9% | Potency [8] | Potency [3] | Potency [5] | Potency [9] | Potency [6] | Potency [7] | Potency [13]
active: Potency [11] 11.8 µM | Potency [16] 5.9 µM | Potency [12] 23.5 µM

Cn1cc(-c2ccc3ncc(Cc4ccc5ncccc5c4)n3n2)cn1
inactive: activation [1] 15.2% and 9.55% | Potency [8] | Potency [3] | Potency [6] | Potency [7] | viability [10] 105% | Potency [13]
active: Potency [16] 18.6 µM | Potency [14] 13.2 µM

Oc1ccc(Nc2nc(-c3ccc(Cl)cc3)cs2)cc1
inactive: activation [1] 24.1% | Potency [8] | Potency [3] | Potency [4] | Potency [9] | Potency [6] | Potency [15]
active: Potency [10] 9.34 µM | Potency [16] 14.8 µM | Potency [13] 6.61 µM | Potency [14] 16.6 µM

CN1CCN(C(=O)CN[C@@H]2C[C@H]2c2ccc(OCc3ccccc3)cc2)CC1
active: Potency [8] 14.1 µM | Potency [4] 3.98 µM | Potency [5] 1.41 µM | Potency [7] 20.1 µM
inactive: activation [1] 68.2%

C=C[C@H]1[C@H](O[C@@H]2O[C@H](CO)[C@@H](O)[C@H](O)[C@H]2O)OC=C(C(=O)OC)[C@H]1CCOC(=O)c1cc(O)c(O)c(O)c1
inactive: activation [1] 0% | Potency [8] | Potency [3] | Potency [9] | Potency [7]
active: Potency [4] 6.18 µM
